Consider eight compounds from PubChem BioAssay.

For one experiment, the system named is Lefty1. As to the kind of experiment: Lefty1 protein binding to printed compounds – biochemical, small-molecule microarray, 635/667 nm fluorescence, primary screen (AID 1139). The note with it: fluorescence 635/667, higher = more signal.
In experiment [1] the test system is wheat germ agglutinin (Triticum aestivum), Alexa647-labelled. The experiment is described as follows: Alexa647-WGA lectin binding to printed small molecules – biochemical, small-molecule microarray, 635/667 nm fluorescence, artefact control for SMM control-protein annotation, profiling panel (AID 1140).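 Note: score merges 667 nm feature emission with signal to noise over triplicate slides.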 To be noted: WGA-A647 binding, 635 nm fluorescence, higher = more signal.

The target in experiment [2] is Luciferin 4-monooxygenase (Photinus pyralis) (UniProt P08659). As to the kind of experiment: inhibition of purified Photinus pyralis luciferase – biochemical, luminescence, purified enzyme, 2006 set, primary screen (AID 1141).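 Note: cell-free assay with purified firefly luciferase at 100 ng per well in PBS; test concentration not given here.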 To be noted: purified firefly luciferase, SteadyGlo luminescence, 30 min; higher = more signal, called active from +8 up or from −8 down.
Chain of Luciferin 4-monooxygenase (Photinus pyralis) (P08659 whole entry, looked up): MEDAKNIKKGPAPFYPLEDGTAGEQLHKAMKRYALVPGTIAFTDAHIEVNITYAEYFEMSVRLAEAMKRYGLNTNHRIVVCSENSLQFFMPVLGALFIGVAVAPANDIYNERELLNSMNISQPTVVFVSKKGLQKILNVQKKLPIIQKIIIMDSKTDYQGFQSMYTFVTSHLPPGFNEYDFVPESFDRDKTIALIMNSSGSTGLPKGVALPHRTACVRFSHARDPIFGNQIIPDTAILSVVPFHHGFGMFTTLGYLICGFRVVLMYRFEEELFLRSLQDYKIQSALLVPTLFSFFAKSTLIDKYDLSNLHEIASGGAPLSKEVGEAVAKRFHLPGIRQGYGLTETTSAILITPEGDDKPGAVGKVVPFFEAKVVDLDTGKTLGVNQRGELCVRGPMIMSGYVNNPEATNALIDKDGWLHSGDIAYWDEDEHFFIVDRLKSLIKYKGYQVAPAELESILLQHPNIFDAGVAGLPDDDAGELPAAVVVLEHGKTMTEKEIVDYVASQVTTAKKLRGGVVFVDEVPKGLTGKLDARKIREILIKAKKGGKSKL
In experiment [3] the test system is Wnt5a (protein binding on small-molecule microarray). The experiment is described as follows: small molecules binding Wnt5a protein – biophysical, small-molecule microarray, 635/667 nm fluorescence, primary screen (AID 1142).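 Note: fluorescence read at 667 nm with signal to noise per printed feature.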 To be noted: 635 nm fluorescence, higher = more signal.
The nature of experiment [4]: ATP-based viability of Huh7 replicon cells – cell-based, CellTiter-Glo luminescence, basal, 48 h, cytotoxicity control for HCV replication inhibitor project, primary screen (AID 1143).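 Note: Huh7 hepatoma cells carrying a hepatitis C replication reporter with no stimulus; test concentration not given here.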 The note with it: higher = more signal, called active from +8 up or from −8 down.
A short description of experiment [5]: basal CRE-LacZ reporter activity in PC12 – cell-based, unstimulated, primary screen (AID 1145). The note with it: no forskolin, luminescence, 4.5 h, higher = more signal, called active from +8 up or from −8 down.
Experiment [6] is described as follows: forskolin-driven CRE-LacZ activity in PC12 – cell-based, CRE-LacZ reporter, forskolin-stimulated, primary screen (AID 1146).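 Note: PC12 cells with 6xCRE LacZ reporter stimulated by forskolin 10 µM; beta-galactosidase reporter signal reflecting CREB driven transcription.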 The note with it: luminescence, 4.5 h, higher = more signal, called active from +8 up or from −8 down.
In experiment [7] the target is Streptavidin (Streptomyces avidinii) (UniProt P22629). The experiment is described as follows: compounds binding control protein streptavidin – biophysical, small-molecule microarray, 635/667 nm fluorescence, artefact control for SMM compound annotation, primary screen (AID 1147).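 Note: signal reflects streptavidin binding to arrayed compounds as a control protein.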 The note with it: higher = more signal.
Chain of Streptavidin (Streptomyces avidinii) (P22629 whole entry, looked up): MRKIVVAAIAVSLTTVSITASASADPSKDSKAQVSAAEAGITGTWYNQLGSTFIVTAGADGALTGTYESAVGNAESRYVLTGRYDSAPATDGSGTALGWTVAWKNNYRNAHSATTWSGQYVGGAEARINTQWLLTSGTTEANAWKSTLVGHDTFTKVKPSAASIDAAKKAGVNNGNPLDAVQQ
Experiment [8] is described as follows: probe aInhba binding on compound microarray – biochemical, small-molecule microarray, 635/667 nm fluorescence, primary screen (AID 1148).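 Note: score merges 667nm spot fluorescence with signal-to-noise for antibody binding to printed compounds.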 The note with it: higher = more signal.
The target of experiment [9] is Torsin-1A (Homo sapiens) (UniProt O14656). The experiment is described as follows: TOR1A wild-type binding on microarray – cell lysate, small-molecule microarray, lysate, 635/667 nm, primary screen (AID 1149). The note with it: COS7 hTOR1A-WT lysate, 635 nm fluorescence, higher = more signal.
Chain of Torsin-1A (Homo sapiens) (O14656 whole entry, looked up): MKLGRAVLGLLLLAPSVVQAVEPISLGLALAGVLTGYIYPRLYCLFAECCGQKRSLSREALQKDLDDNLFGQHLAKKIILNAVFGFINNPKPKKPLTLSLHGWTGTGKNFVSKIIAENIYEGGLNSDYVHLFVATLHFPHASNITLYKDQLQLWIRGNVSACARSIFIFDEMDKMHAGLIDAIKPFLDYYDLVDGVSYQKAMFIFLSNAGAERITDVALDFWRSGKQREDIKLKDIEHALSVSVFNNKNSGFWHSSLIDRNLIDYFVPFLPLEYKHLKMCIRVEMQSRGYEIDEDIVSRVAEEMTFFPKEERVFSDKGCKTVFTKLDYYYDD
The target is the same in experiment [10]. As to the kind of experiment: torsin A mutant lysate binding on microarrays – cell lysate, small-molecule microarray, COS7 lysate, 635/667 nm fluorescence, primary screen (AID 1150).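 Note: score pools 667 nm emission and signal to noise measuring lysate protein binding.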 To be noted: COS7 hTOR1A mutant lysate, 635 nm fluorescence, higher = more signal.
The test system of experiment [11] is Sonic hedgehog protein (Shh). The experiment is described as follows: Sonic hedgehog microarray binding compounds – biochemical, small-molecule microarray, 635/667 nm fluorescence, primary screen (AID 1151).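 Note: Shh protein binding to compounds spotted on small-molecule microarray slides; score combines spot fluorescence intensity with signal-to-noise across triplicate slides.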 To be noted: 635 nm fluorescence, higher = more signal.
The nature of experiment [12]: optical density shifts of acrAB sulA E. coli – strain DRC41, OD650, 48 h, E. coli filamentation inducer project, primary screen (AID 1152).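 Note: E. coli MC1000 strain DRC41 lacking acrAB efflux pump and sulA.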 The note with it: higher = more signal, called active from +8 up or from −8 down.
Experiment [13] can be described thus: probe aLefty1 binding on compound microarray – biochemical, small-molecule microarray, 635/667 nm fluorescence, primary screen (AID 1153).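 Note: score merges spot fluorescence with signal-to-noise ratio from the scanned slide images.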 To be noted: higher = more signal.
A short description of experiment [14]: plasmodial surface anion channel blockers, osmotic lysis – cell-based, P. falciparum Indochina, OD700, 1 h, primary screen (AID 1154). To be noted: P. falciparum Indochina infected RBC osmotic lysis, higher = more signal, called active from +8 up or from −8 down.
A short description of experiment [15]: plasmodial surface anion channel blockers, osmotic lysis – cell-based, P. falciparum Indochina, OD700, 2 h, primary screen (AID 1155).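 Note: lysis reports solute entry through the parasite surface anion channel PSAC.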 To be noted: P. falciparum Indochina infected erythrocytes, higher = more signal, called active from +8 up or from −8 down.
Experiment [16] can be described thus: changes in parasitized red cell lysis, either direction – P. falciparum Indochina, OD700, 3 h, PSAC antagonist project, primary screen (AID 1156). To be noted: P. falciparum-infected erythrocytes, osmotic lysis, higher = more signal, called active from +8 up or from −8 down.
A short description of experiment [17]: plasmodial surface anion channel blockers, osmotic lysis – cell-based, P. falciparum Indochina, OD700, 18 h, primary screen (AID 1157). To be noted: P. falciparum Indochina infected erythrocytes, osmotic lysis OD700, 18 h; higher = more signal, called active from +8 up or from −8 down.
Experiment [18] is described as follows: S6 kinase pathway phospho-S6 level changes – cell-based, A549, cytoblot, luminescence, serum-stimulated, primary screen (AID 1158).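 Note: serum-stimulated A549 lung adenocarcinoma cells; signal is phosphorylated S6 detected by cytoblot immunostaining with HRP secondary.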 The note with it: 5 h, higher = more signal.
The target in experiment [19] is NADPH oxidase 2 (Homo sapiens) (UniProt P04839). The experiment is described as follows: compounds shifting NOX2 Amplex Red fluorescence – cell-based, HEK293-NOX2, PMA-stimulated, NOX inhibitor project, primary screen (AID 1159). Note: test concentration not given here. The note with it: 45 min, higher = more signal, called active from +8 up or from −8 down.
Chain of NADPH oxidase 2 (Homo sapiens) (P04839 whole entry, looked up): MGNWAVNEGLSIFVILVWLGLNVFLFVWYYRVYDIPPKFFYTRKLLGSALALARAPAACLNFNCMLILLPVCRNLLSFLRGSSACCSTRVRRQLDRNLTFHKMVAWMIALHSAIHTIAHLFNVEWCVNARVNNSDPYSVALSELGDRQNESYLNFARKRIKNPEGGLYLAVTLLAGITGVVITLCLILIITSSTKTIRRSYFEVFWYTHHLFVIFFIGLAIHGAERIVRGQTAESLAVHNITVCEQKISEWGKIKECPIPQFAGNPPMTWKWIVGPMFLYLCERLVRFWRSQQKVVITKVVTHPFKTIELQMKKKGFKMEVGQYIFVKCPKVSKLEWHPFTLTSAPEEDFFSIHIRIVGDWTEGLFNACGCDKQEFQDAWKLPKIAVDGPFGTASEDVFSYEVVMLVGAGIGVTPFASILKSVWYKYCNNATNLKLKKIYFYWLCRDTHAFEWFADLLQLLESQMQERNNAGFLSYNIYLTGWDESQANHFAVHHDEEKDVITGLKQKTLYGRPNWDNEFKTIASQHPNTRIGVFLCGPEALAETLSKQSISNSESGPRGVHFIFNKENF

Activity calls are given as the source filed them.

Take `[N-]=[N+]=NCc1ccccc1C[C@]1(C(=O)NCc2ccccc2)N=C(c2ccc(OCCCO)cc2)O[C@H]1c1ccccc1`: the composite z-score was -1.17 with Lefty1; 1.24 in [1]; 0.46 in experiment [3]; 0.532 in experiment [7]; 0.216 in experiment [8]; -0.265 in the experiment with Torsin-1A (Homo sapiens) [9]. In addition, the composite z-score was 0.765 in the experiment with Torsin-1A (Homo sapiens) [10], -0.948 in [11] and 0.832 in experiment [13]. In addition, the z-score in [2] was -1.19 (inactive); in [4] it was -4.02 (inactive); in experiment [5], 1.11 (inactive); in experiment [6], -1.14 (inactive); in experiment [12], 1.78 (inactive); in experiment [14], 10.9 (active). Further, the z-score in experiment [15] is 1.53 (inactive); in [16], 3.76 (inactive); in [17], -0.605 (inactive); in experiment [18] it was 1.09; in experiment [19] it was -0.425 (inactive).

Take `C=CCC(OC(C)=O)[C@@H]1[C@@H](N(Cc2cccc3ccccc23)C(=O)Cc2ccc(OC)cc2)c2cc(OCCCO)ccc2N1C(=O)Cc1ccc(OC)cc1` (stereo not given in full): the composite z-score in the experiment on Lefty1 was -0.392; in [1], 0.349; in experiment [3], -0.143; in [7], 0.131; in [8], -0.0986; with Torsin-1A (Homo sapiens) [9] it was 0.271. Also, the composite z-score with Torsin-1A (Homo sapiens) [10] was -0.482; in experiment [11] it was 0.0188; in [13] it was 0.051. Further, the z-score was -0.369 (inactive) in experiment [2]; -0.627 (inactive) in experiment [4]; 1.78 (inactive) in experiment [5]; -1.2 (inactive) in experiment [6]; 2.17 (inactive) in experiment [12]; 1.62 (inactive) in [14]. The z-score in experiment [15] was 0.317 (inactive); in [16], 0.119 (inactive); in experiment [17] it was 0.506 (inactive); in experiment [18], 0.623; in [19], 0.459 (inactive).

As to `CC(C)C(=C=CC[C@@H](O)c1ccc(CO)o1)CCO`, the composite z-score with Lefty1 was 0.759; in [1], 0.308; in experiment [3] it was 0.502; in [7], -0.294; in [8], -0.0986; with Torsin-1A (Homo sapiens) [9], 1.65. The composite z-score in the experiment with Torsin-1A (Homo sapiens) [10] is 0.289; in experiment [11], 1.48; in [13], -0.147. In addition, the z-score is -2.15 (inactive) in experiment [2]; -0.105 (inactive) in experiment [4]; 0.681 (inactive) in experiment [5]; -1.82 (inactive) in experiment [6]; 1.38 (inactive) in [12]; 1.95 (inactive) in experiment [14]. Further, the z-score in experiment [15] was 0.236 (inactive); in [16] it was 0.311 (inactive); in experiment [17], 0.0124 (inactive); in experiment [18] it was -0.109; in experiment [19], 1.62 (inactive).

For the compound `CO[C@H]1O[C@H](CO)[C@@H](OC(=O)Nc2ccccc2)[C@H](OC(=O)Nc2ccc3c(c2)OCO3)[C@H]1OC(=O)Nc1ccc2c(c1)OCO2`, the composite z-score was 0.345 in the experiment on Lefty1; 0.571 in [1]; 0.229 in experiment [3]; 0.142 in [7]; -0.018 in experiment [8]; 0.505 with Torsin-1A (Homo sapiens) [9]. Further, the composite z-score amounted to 0.781 with Torsin-1A (Homo sapiens) [10], 0.739 in [11] and 0.57 in experiment [13]. The z-score is -1.63 (inactive) in experiment [2]; -3.58 (inactive) in experiment [4]; 0.754 (inactive) in [5]; -2.46 (inactive) in experiment [6]; 2.12 (inactive) in experiment [12]; 4.45 (inactive) in experiment [14]. For the same compound, the z-score is -0.359 (inactive) in experiment [15]; 0.0835 (inactive) in experiment [16]; -1.81 (inactive) in [17]; 1.21 in experiment [18]; -3.84 (inactive) in experiment [19].

On to `COc1ccc([Si](C)(C)[C@H]2[C@H](CC(=O)N(CCO)Cc3ccccc3)O[C@@]3(C(=O)N(Cc4ccc(N5CCOC5=O)cc4)c4ccccc43)[C@@H]2C)cc1`, for which the composite z-score with Lefty1 was 1.13; in [1], 0.455; in [3], -0.0226; in experiment [7] it was 0.295; in experiment [8], 0.0111; with Torsin-1A (Homo sapiens) [9], 0.442. In addition, the results for the composite z-score (with Torsin-1A (Homo sapiens) [10]; in experiment [11]; in [13]) were 0.0957, 1.73 and -0.123, respectively. The z-score was -1.39 (inactive) in [2]; -2.42 (inactive) in [4]; 1.05 (inactive) in experiment [5]; -0.871 (inactive) in experiment [6]; 1.22 (inactive) in experiment [12]; 25.1 (active) in experiment [14]. Moreover, the z-score in experiment [15] is 14.5 (active); in experiment [16], -0.084 (inactive); in experiment [17], 2.17 (inactive); in experiment [18], -0.141; in experiment [19], 0.815 (inactive).

As for `CCCCCN1CC=CC23O[C@@H]4/C=C\CCC(C)OC(=O)C4[C@H]2C(=O)N(CCO)[C@@H]3C1=O` (stereo not given in full), the composite z-score is -0.853 in the experiment with Lefty1; -0.564 in [1]; -0.376 in experiment [3]; -0.877 in experiment [7]; -0.233 in experiment [8]; 0.615 with Torsin-1A (Homo sapiens) [9]. In addition, the composite z-score was 0.816 with Torsin-1A (Homo sapiens) [10], -0.542 in experiment [11] and -0.147 in [13]. Also, the z-score in experiment [2] is -0.967 (inactive); in [4], -0.989 (inactive); in experiment [5] it was 1.02 (inactive); in experiment [6], -1.06 (inactive); in experiment [12], 2.08 (inactive); in [14], 2.04 (inactive). For the same compound, the z-score in experiment [15] is 0.402 (inactive); in [16], 0.944 (inactive); in experiment [17], 0.0613 (inactive); in [18], 0.0564; in experiment [19] it was 1.88 (inactive).

Turning to `C=C(CCCC)/C(=C/C[C@@H](OC(=O)c1ccncc1)c1ccc(OCCO)cc1)c1cnc2ccccc2c1`, the composite z-score in the experiment on Lefty1 was determined as 1.64; in experiment [1], 1.35; in experiment [3], 0.826; in experiment [7], 1.72; in experiment [8] it was 0.108; in the experiment with Torsin-1A (Homo sapiens) [9], 0.546. For the same compound, the composite z-score with Torsin-1A (Homo sapiens) [10] was determined as 0.653; in experiment [11], 2.1; in experiment [13], 0.199. For the same compound, the z-score in [2] was -2.3 (inactive); in experiment [4], -1.93 (inactive); in [5] it was 13.4 (active); in experiment [6], -0.929 (inactive); in experiment [12] it was 1.21 (inactive); in [14], 26.2 (active). Further, the z-score in experiment [15] was 9.47 (active); in experiment [16], 1.54 (inactive); in experiment [17], 1.39 (inactive); in experiment [18], -0.175; in [19], -1.06 (inactive).

As for `Cc1ccc(N2C(=O)c3ccccc3[C@](C)(C(=O)NCC(F)(F)F)[C@@H]2c2ccc(CO)cc2)nc1`, the composite z-score is -2.1 in the experiment on Lefty1; -0.188 in [1]; -0.318 in experiment [3]; -0.763 in experiment [7]; -0.179 in [8]; -1.08 in the experiment with Torsin-1A (Homo sapiens) [9]. The results for the composite z-score (with Torsin-1A (Homo sapiens) [10]; in experiment [11]; in experiment [13]) were -0.727, -1.46 and -0.147, respectively. The z-score in experiment [2] was -0.679 (inactive); in experiment [4], -1.01 (inactive); in [5], 0.234 (inactive); in experiment [6], -1.31 (inactive); in [12] it was 1.49 (inactive); in experiment [14] it was 0.57 (inactive). Moreover, the z-score in experiment [15] was 0.253 (inactive); in [16], -0.317 (inactive); in [17] it was 0.127 (inactive); in experiment [18], 0.654; in experiment [19], -0.103 (inactive).
